A short description of assay [1]: compounds binding Alexa647 anti-His antibody – biochemical, small-molecule microarray, 635 nm fluorescence, artefact control for SMM control protein annotation, primary screen (AID 1128).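 Further: score merges feature fluorescence with signal-to-noise for each printed compound spot.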 Particulars: higher = more signal.
Assay [2] concerns Human papillomavirus type 1a E7 protein (residues 1-88). The assay is described as follows: HPV1a E7 small-molecule binders, primary screen, biochemical, small-molecule microarray, residues 1-88, 635 nm (AID 1129). The conditions noted are these: small-molecule microarray binding, fluorescence 635 nm; higher = more signal.
Assay [3] addresses Focal adhesion kinase 1 (Homo sapiens) (UniProt Q05397). The assay is described as follows: PTK2 protein binding on printed compound slides – biochemical, small-molecule microarray, 635/667 nm fluorescence, BSA, DTT, primary screen (AID 1130).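 Further: composite of spot emission at 667 nm and signal to noise over triplicate slides.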 The conditions noted are these: 635 nm fluorescence, higher = more signal.
The test system of assay [4] is Fibrinogen (Alexa647-labelled). The assay is described as follows: Alexa647-fibrinogen binding to printed small molecules – biochemical, small-molecule microarray, 635/667 nm fluorescence, artefact control for SMM control-protein annotation, profiling panel (AID 1131).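 Further: z-score merges 667 nm fluorescence with per-spot signal-to-noise over triplicate slides.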 Particulars: fibrinogen-A647 binding fluorescence, higher = more signal.
For assay [5], the target named is Follistatin (Homo sapiens) (UniProt P19883). The assay is described as follows: FST protein binding to printed compounds – biochemical, small-molecule microarray, 635/667 nm fluorescence, primary screen (AID 1132). The conditions noted are these: 635 nm fluorescence, higher = more signal.
Sequence of Follistatin (Homo sapiens) (P19883 whole entry, looked up): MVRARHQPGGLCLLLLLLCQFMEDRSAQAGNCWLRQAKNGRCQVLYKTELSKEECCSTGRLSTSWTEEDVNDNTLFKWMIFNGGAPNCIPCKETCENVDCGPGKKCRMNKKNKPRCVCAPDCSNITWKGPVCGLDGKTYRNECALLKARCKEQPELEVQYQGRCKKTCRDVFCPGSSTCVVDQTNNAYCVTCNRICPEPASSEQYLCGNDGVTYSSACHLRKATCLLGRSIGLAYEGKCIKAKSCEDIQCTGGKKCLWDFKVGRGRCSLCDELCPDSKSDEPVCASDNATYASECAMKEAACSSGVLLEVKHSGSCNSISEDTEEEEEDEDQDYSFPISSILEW
In assay [6] the target is Fibroblast growth factor 2 (Homo sapiens) (UniProt P09038). The assay is described as follows: basic fibroblast growth factor binding to printed compounds – biochemical, small-molecule microarray, 635/667 nm fluorescence, primary screen (AID 1133). The conditions noted are these: FGF2, fluorescence 635/667, higher = more signal.
Sequence of Fibroblast growth factor 2 (Homo sapiens) (P09038 whole entry, looked up): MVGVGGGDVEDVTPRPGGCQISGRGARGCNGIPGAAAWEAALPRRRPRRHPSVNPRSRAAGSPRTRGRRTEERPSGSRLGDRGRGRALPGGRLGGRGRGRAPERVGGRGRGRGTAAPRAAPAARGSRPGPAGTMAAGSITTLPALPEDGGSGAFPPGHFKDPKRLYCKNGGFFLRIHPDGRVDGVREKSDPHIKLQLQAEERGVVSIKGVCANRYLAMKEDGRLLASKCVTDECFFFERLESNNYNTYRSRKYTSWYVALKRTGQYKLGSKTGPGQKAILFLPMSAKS
A short description of assay [7]: JC-1 mitochondrial potential readout, lung cancer cells – cell-based, A549, JC-1 fluorescence, basal, 24 h, 100 nL, profiling panel (AID 1138).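 Further: A549 lung adenocarcinoma cells under basal conditions with no added stimulus; test concentration not given here.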 Particulars: higher = more signal.
Assay [8] relates to Lefty1. The assay is described as follows: Lefty1 protein binding to printed compounds – biochemical, small-molecule microarray, 635/667 nm fluorescence, primary screen (AID 1139). Particulars: fluorescence 635/667, higher = more signal.
The subject of assay [9] is wheat germ agglutinin (Triticum aestivum), Alexa647-labelled. The assay is described as follows: Alexa647-WGA lectin binding to printed small molecules – biochemical, small-molecule microarray, 635/667 nm fluorescence, artefact control for SMM control-protein annotation, profiling panel (AID 1140).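 Further: score merges 667 nm feature emission with signal to noise over triplicate slides.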 Particulars: WGA-A647 binding, 635 nm fluorescence, higher = more signal.

Assay [10] addresses Luciferin 4-monooxygenase (Photinus pyralis) (UniProt P08659). The assay is described as follows: inhibition of purified Photinus pyralis luciferase – biochemical, luminescence, purified enzyme, 2006 set, primary screen (AID 1141).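 Further: cell-free assay with purified firefly luciferase at 100 ng per well in PBS; test concentration not given here.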 Particulars: purified firefly luciferase, SteadyGlo luminescence, 30 min; higher = more signal, called active from +8 up or from −8 down.
In assay [11] the test system is Wnt5a (protein binding on small-molecule microarray). The assay is described as follows: small molecules binding Wnt5a protein – biophysical, small-molecule microarray, 635/667 nm fluorescence, primary screen (AID 1142).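 Further: fluorescence read at 667 nm with signal to noise per printed feature.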 The conditions noted are these: 635 nm fluorescence, higher = more signal.
Assay [12] can be described thus: ATP-based viability of Huh7 replicon cells – cell-based, CellTiter-Glo luminescence, basal, 48 h, cytotoxicity control for HCV replication inhibitor project, primary screen (AID 1143).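 Further: Huh7 hepatoma cells carrying a hepatitis C replication reporter with no stimulus; test concentration not given here.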 The conditions noted are these: higher = more signal, called active from +8 up or from −8 down. For orientation: A replicon is a self-replicating genome or part of one, used to study replication in cells.

The nature of assay [13]: Pseudomonas biofilm growth suppression – PAO1 strain, BacTiter-Glo luminescence, LB-PBS, primary screen (AID 1144). Particulars: P. aeruginosa PAO1 biofilm, 12 h, higher = more signal.
The nature of assay [14]: basal CRE-LacZ reporter activity in PC12 – cell-based, unstimulated, primary screen (AID 1145). The conditions noted are these: no forskolin, luminescence, 4.5 h, higher = more signal, called active from +8 up or from −8 down.
Assay [15] is described as follows: forskolin-driven CRE-LacZ activity in PC12 – cell-based, CRE-LacZ reporter, forskolin-stimulated, primary screen (AID 1146).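 Further: PC12 cells with 6xCRE LacZ reporter stimulated by forskolin 10 µM; beta-galactosidase reporter signal reflecting CREB driven transcription.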 The conditions noted are these: luminescence, 4.5 h, higher = more signal, called active from +8 up or from −8 down.
Assay [16] deals with Streptavidin (Streptomyces avidinii) (UniProt P22629). The assay is described as follows: compounds binding control protein streptavidin – biophysical, small-molecule microarray, 635/667 nm fluorescence, artefact control for SMM compound annotation, primary screen (AID 1147).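 Further: signal reflects streptavidin binding to arrayed compounds as a control protein.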 The conditions noted are these: higher = more signal.
Sequence of Streptavidin (Streptomyces avidinii) (P22629 whole entry, looked up): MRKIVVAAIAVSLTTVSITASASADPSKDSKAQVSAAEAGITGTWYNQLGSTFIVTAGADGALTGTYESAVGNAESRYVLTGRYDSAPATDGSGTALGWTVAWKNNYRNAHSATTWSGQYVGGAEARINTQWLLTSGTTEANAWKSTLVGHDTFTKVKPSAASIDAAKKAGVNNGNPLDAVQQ
Assay [17] is described as follows: probe aInhba binding on compound microarray – biochemical, small-molecule microarray, 635/667 nm fluorescence, primary screen (AID 1148).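 Further: score merges 667nm spot fluorescence with signal-to-noise for antibody binding to printed compounds.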 Particulars: higher = more signal.
Assay [18] deals with Torsin-1A (Homo sapiens) (UniProt O14656). The assay is described as follows: TOR1A wild-type binding on microarray – cell lysate, small-molecule microarray, lysate, 635/667 nm, primary screen (AID 1149). The conditions noted are these: COS7 hTOR1A-WT lysate, 635 nm fluorescence, higher = more signal.
Sequence of Torsin-1A (Homo sapiens) (O14656 whole entry, looked up): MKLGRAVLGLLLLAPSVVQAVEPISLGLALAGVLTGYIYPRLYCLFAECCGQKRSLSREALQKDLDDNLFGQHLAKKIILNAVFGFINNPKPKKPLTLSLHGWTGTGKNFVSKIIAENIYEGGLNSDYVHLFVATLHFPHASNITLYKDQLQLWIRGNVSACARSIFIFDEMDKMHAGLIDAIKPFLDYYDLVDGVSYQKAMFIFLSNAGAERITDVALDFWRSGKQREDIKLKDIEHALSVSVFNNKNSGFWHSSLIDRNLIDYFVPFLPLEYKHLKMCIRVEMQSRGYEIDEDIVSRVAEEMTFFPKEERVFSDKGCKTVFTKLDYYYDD
The target is the same in assay [19]. The assay is described as follows: torsin A mutant lysate binding on microarrays – cell lysate, small-molecule microarray, COS7 lysate, 635/667 nm fluorescence, primary screen (AID 1150).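 Further: score pools 667 nm emission and signal to noise measuring lysate protein binding.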 The conditions noted are these: COS7 hTOR1A mutant lysate, 635 nm fluorescence, higher = more signal.
Assay [20] has as its system Sonic hedgehog protein (Shh). The assay is described as follows: Sonic hedgehog microarray binding compounds – biochemical, small-molecule microarray, 635/667 nm fluorescence, primary screen (AID 1151).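 Further: Shh protein binding to compounds spotted on small-molecule microarray slides; score combines spot fluorescence intensity with signal-to-noise across triplicate slides.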 The conditions noted are these: 635 nm fluorescence, higher = more signal.

Each structure is given as a SMILES string. Activity calls are given as the source filed them. Unless noted, how the calls were made is not given here.

Sequence of Focal adhesion kinase 1 (Homo sapiens) (Q05397 whole entry, looked up): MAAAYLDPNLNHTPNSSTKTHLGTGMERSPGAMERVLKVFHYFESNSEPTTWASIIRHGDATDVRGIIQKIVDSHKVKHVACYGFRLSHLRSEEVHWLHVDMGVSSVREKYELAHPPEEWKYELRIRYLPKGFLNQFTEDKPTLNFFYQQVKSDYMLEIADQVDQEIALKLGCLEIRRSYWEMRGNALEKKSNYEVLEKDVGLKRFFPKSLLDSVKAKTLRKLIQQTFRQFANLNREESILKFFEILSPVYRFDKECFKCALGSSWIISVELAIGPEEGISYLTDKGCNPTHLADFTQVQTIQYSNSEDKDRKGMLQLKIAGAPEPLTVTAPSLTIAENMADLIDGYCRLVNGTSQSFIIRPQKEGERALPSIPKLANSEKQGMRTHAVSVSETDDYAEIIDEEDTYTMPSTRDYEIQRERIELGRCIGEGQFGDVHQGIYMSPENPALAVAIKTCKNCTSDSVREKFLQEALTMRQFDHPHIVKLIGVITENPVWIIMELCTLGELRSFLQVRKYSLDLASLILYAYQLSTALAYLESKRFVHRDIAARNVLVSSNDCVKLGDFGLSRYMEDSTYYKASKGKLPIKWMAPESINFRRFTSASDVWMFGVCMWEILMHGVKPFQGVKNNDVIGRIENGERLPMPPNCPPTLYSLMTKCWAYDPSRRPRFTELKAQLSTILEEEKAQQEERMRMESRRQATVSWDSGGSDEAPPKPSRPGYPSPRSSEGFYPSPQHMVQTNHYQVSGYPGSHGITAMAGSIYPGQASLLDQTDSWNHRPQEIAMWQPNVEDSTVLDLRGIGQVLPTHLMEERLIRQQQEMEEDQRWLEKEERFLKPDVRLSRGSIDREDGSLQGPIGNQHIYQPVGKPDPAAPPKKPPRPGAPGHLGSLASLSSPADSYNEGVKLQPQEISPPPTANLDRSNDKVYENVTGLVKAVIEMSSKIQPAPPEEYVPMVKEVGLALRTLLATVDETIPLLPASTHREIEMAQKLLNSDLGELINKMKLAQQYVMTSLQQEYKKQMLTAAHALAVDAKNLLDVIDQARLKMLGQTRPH
Sequence of Luciferin 4-monooxygenase (Photinus pyralis) (P08659 whole entry, looked up): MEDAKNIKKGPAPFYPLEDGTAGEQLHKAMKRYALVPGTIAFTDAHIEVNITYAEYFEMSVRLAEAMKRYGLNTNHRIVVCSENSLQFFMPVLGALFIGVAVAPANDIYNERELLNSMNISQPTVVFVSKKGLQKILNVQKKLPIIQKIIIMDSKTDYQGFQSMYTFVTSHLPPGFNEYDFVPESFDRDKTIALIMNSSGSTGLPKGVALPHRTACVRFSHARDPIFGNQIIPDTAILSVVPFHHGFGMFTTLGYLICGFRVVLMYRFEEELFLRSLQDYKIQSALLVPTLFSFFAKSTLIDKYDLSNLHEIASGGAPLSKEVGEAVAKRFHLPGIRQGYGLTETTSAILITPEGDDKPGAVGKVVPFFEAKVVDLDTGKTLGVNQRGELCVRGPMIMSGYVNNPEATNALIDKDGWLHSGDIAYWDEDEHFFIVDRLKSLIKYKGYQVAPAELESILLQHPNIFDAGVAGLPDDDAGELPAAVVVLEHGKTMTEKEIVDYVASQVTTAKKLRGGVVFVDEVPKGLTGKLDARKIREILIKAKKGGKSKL

Turning to `C#CCN([C@H](/C=C/C1CC1)[C@@H](O)Cc1ccccc1)[C@@H](Cc1ccccc1)C(=O)OC`, the composite z-score in assay [1] is 0.482; in assay [2], -0.517; in assay [3] it was -0.113; in assay [4], -0.408; in assay [5], 0.794; in assay [6], -0.182. Besides, the composite z-score was 0.683 in assay [8]; -0.34 in [9]; -0.48 in assay [11]; 0.483 in [16]; 0.0013 in [17]; 0.0515 in [18]. The values for the composite z-score in assay [19] and in [20] were -0.409 and 1.08, respectively. Further, the z-score in assay [7] was 3.47; in assay [10], 0.778 (inactive); in [12] it was -2.91 (inactive); in assay [13], -0.669 (inactive); in assay [14] it was 3.21 (inactive); in [15], -0.765 (inactive).
As for `C=CC[C@@]1(C(=O)O)N=C(c2ccc(OCCCO)cc2)O[C@@H]1c1ccccc1CN=[N+]=[N-]`, the composite z-score in assay [1] came out at 0.706; in assay [2], 0.86; in assay [3] it was 0.518; in assay [4] it was 0.68; in [5] it was 0.939; in assay [6], 0.381. The composite z-score in assay [8] was 0.588; in assay [9], 1.24; in [11], 0.229; in assay [16], 1.93; in assay [17], -0.0736; in assay [18], -0.0975. Further, the composite z-score in [19] was determined as 0.884; in [20], 0.582. Besides, the z-score in assay [7] was -0.472; in assay [10], -0.926 (inactive); in assay [12] it was -1.9 (inactive); in [13], -1.6 (inactive); in [14], -0.183 (inactive); in [15] it was -1.13 (inactive).
With `C=CCNC(=O)[C@H]1[C@@H]2C(=O)O[C@@H](c3ccccc3)[C@@H](c3ccccc3)N2[C@@H](c2ccccc2OCCO)[C@]12C(=O)N(C(=O)OCCOC)c1ccccc12`, the composite z-score in assay [1] is 1.23; in [2] it was 1.22; in [3], 0.706; in assay [4] it was 0.887; in assay [5], 0.465; in assay [6] it was 0.849. For the same compound, the composite z-score is 0.583 in assay [8]; 1.07 in [9]; 0.307 in assay [11]; 0.618 in [16]; -0.358 in assay [17]; -0.025 in assay [18]. Further, the composite z-score in assay [19] worked out at 0.664; in assay [20], 1.14. The z-score is -0.276 in assay [7]; 0.206 (inactive) in [10]; -4.39 (inactive) in [12]; 0.369 (inactive) in assay [13]; -0.195 (inactive) in [14]; 6.34 (inactive) in assay [15].
As to `COCCOC(=O)N1C(=O)[C@@]2(c3cc(C#CC4(O)CCCCCC4)ccc31)[C@H](c1ccc(OCCO)cc1)N1[C@H](c3ccccc3)[C@H](c3ccccc3)OC(=O)[C@H]1[C@@H]2C(=O)N1CCCCCCC1`, the composite z-score came out at 0.459 in [1]; 1.21 in [2]; 0.175 in [3]; 0.95 in assay [4]; 1.39 in [5]; 1.47 in assay [6]. Also, the composite z-score is 1.16 in assay [8]; 1.32 in assay [9]; 0.539 in assay [11]; 1.68 in [16]; 1.63 in [17]; 1.12 in assay [18]. In addition, the composite z-score in assay [19] stood at 1.12; in assay [20], 2. Besides, the z-score in assay [7] is -1.31; in [10], -1.34 (inactive); in [12], -4.81 (inactive); in [13], -0.227 (inactive); in [14], 0.212 (inactive); in assay [15] it was -0.325 (inactive).
As to `Cc1c(NC(=O)/C(C#N)=C/c2ccc(Cl)cc2)c(=O)n(-c2ccccc2)n1C`, the composite z-score in assay [1] is 0.753; in assay [2], 0.8; in assay [3], -0.171; in assay [4], 1.03; in assay [5], 0.114; in assay [6] it was 0.627. The composite z-score in [8] is 0.466; in assay [9], 0.794; in assay [11], -0.159; in [16], 1.33; in assay [17], -0.0259; in assay [18], 0.34. Further, the composite z-score in assay [19] is 0.407; in assay [20] it was -0.217. Moreover, the z-score is 1.28 in assay [7]; -0.304 (inactive) in [10]; -1.62 (inactive) in assay [12]; -1.04 (inactive) in assay [13]; -0.374 (inactive) in assay [14]; -1.64 (inactive) in assay [15].

The values above are taken from PubChem BioAssay.
